Assay results: PubChem BioAssay (NCATS)
Records with an inconclusive call do not appear. The source made the active and inactive calls. Calls come from the whole dose curve; as a rule, active = well fitted curve in the direction sought with a large enough effect; inconclusive = small, poorly fitted or top-dose-only effect, or another doubt; inactive = no such curve, though single readings can be large; an effect the other way counts as inactive or inconclusive.

Experiments:
[1] = target: Calcium and integrin-binding protein 1 (Homo sapiens) (UniProt Q99828); assay: Primary qHTS for Identification of Calcium Integrin Binding Protein 1 (CIB1) Competitor (AID 1508620);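 note: GST tagged CIB1 binding a fluorescein labelled alphaIIb integrin peptide tracer; top concentration of the series differs between compounds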
Sequence of Calcium and integrin-binding protein 1 (Homo sapiens) (Q99828 whole entry, looked up): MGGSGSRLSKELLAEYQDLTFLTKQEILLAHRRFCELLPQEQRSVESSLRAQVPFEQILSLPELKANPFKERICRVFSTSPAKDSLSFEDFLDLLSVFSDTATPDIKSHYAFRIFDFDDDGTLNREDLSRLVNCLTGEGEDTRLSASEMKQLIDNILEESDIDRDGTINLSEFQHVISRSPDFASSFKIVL
Procedure, shortened: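 Fluorescence polarization competition: CIB1-GST (1 uM final) preincubated with compound 15 min at room temperature, then FITC-labeled alphaIIb peptide (100 nM final) added for another 15 min. Polarization read at Ex 480/Em 540.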

[2] = Primary qHTS for inhibitors of nuclear receptor binding SET domain protein 2 (NSD2) in an isogenic RCH-ACV NSD2 p.E1099K mutant (9B) (AID 1645876); note: nearly all actives have a fitted effect of over 70% in size
[3] = Primary qHTS for inhibitors of nuclear receptor binding SET domain protein 2 (NSD2) in an RCH-ACV wild type WT cells (2C) (AID 1645877); note: nearly all actives have a fitted effect of over 70% in size
% is set by controls: 0 for no effect and ±100 for the full control effect.

O=C(O)c1cc(O[C@@H]2O[C@H](CO)[C@@H](O)[C@H](O)[C@H]2O)ccc1O
inactive: Potency [1] | Potency [2] | Potency [3]

CC(CC12CCCN1C(=O)C1CCCN1C2=O)OC(N)=O (configuration not stated)
inactive: Potency [1] | Potency [2] | Potency [3]

C=C1CC23CC(=O)C4C(CO)(CO)CCCC4(C)C2CCC1C3 (configuration not stated)
inactive: Potency [1] | Potency [2] | Potency [3]

C=C(C)[C@@H]1CC[C@]2(C)CC[C@]3(C)C(CCC4[C@@]5(C)CC[C@H](O)C(C)(C)C5CC[C@]43C)C12 (some centres not stated)
inactive: Potency [1] | Potency [2] | Potency [3]

CC(C)=CC1C[C@](C)(O)[C@@H]2[C@H]3CCC4[C@@]5(C)CC[C@H](O[C@@H]6OC[C@H](O)[C@H](O[C@@H]7O[C@H](CO[C@@H]8O[C@H](CO)[C@@H](O)[C@H](O)[C@H]8O)[C@@H](O)[C@H](O)[C@H]7O)[C@H]6O[C@@H]6O[C@@H](C)[C@H](O)[C@@H](O)[C@H]6O)C(C)(C)[C@@H]5CC[C@@]4(C)[C@@]34CO[C@@]2(C4)O1 (some centres not stated)
inactive: Potency [1] | activity change, negative = viability loss [2] -4.74% [at 9.23 µM] | activity change, negative = cell killing [3] 3.17% [at 9.23 µM]

C/C(=C/CO)CC[C@H]1[C@]2(C)C[C@H](O)CC(C)(C)[C@H]2CC[C@]1(C)O
inactive: Potency [1] | Potency [2] | Potency [3]

C=C1[C@@H]2CC[C@@]3(C)[C@H](c4ccoc4)OC(=O)C[C@]13O[C@H]1CC(=O)C(C)(C)[C@H](C(O)C(=O)OC)[C@]12C (some centres not stated)
inactive: Potency [1] | Potency [2] | Potency [3]

O=C(O)Cc1cn([C@@H]2OC[C@@H](O[C@@H]3O[C@H](CO)[C@@H](O)[C@H](O)[C@H]3O)[C@H](O)[C@H]2O[C@@H]2O[C@H](CO)[C@@H](O)[C@H](O)[C@H]2O)c2ccccc12
inactive: Potency [1] | Potency [2] | Potency [3]

O=C(O)c1ccnc2cc(C(OCC3CCC(F)(F)CC3)c3ccccc3Cl)[nH]c12 (configuration not stated)
inactive: Potency [1] | Potency [2] | Potency [3]

C/C=C/C(=O)OC1/C=C/C(O)C(OC(C)=O)CCC(=O)OC1C (configuration not stated)
inactive: Potency [1] | Potency [2] | Potency [3]

COc1cccc(C)c1C(=O)O[C@@H]1C[C@H](O[C@H]2[C@H](O)C[C@H](O[C@@H]3CCC[C@H]4[C@H]3C=C[C@@H]3CCCC/C=C/[C@H]5C=C(C(=O)O)[C@@H](C)C[C@@]56OC(=O)C(=C6O)OC(=O)[C@@]34C)O[C@@H]2C)O[C@H](C)[C@H]1O
inactive: Potency [1] | activity change, negative = viability loss [2] -5.35% [at 9.23 µM] | activity change, negative = cell killing [3] -1.86% [at 9.23 µM]

C[C@]1(O)CC[C@@H]2C(C(=O)O)=CO[C@@H](O[C@@H]3O[C@H](COC(=O)/C=C/c4ccc(O)c(O)c4)[C@@H](O)[C@H](O)[C@H]3O)[C@@H]21
inactive: Potency [1] | Potency [2] | Potency [3]

COc1cc([C@H]2OC[C@](O)(Cc3ccc(O[C@@H]4O[C@H](CO)[C@@H](O)[C@H](O)[C@H]4O)c(OC)c3)[C@@H]2CO)ccc1O
inactive: Potency [1] | Potency [2] | Potency [3]

OC[C@H]1O[C@@H](OCc2ccccc2)[C@H](O[C@@H]2OC[C@@H](O)[C@H](O)[C@H]2O)[C@@H](O)[C@@H]1O
inactive: Potency [1] | Potency [2] | Potency [3]

CC(O)C1NC(=O)C2CCCN2C1=O (configuration not stated)
inactive: Potency [1] | Potency [2] | Potency [3]

CC1(C)C2CCC1(C)C(OC(=O)C(O)(CC(=O)O)CC(=O)O)C2 (configuration not stated)
inactive: Potency [1] | Potency [2] | Potency [3]

CC1(C(=O)O)CCCC2(C)C3CC4C5CC3(CCC12)CC45C (configuration not stated)
inactive: Potency [1] | Potency [2] | Potency [3]

CC(C)C1NC(=O)C(CC2(O)c3ccccc3N3C(=O)C(Cc4ccccc4)NC32)NC1=O (configuration not stated)
inactive: Potency [1] | Potency [2] | Potency [3]

CC1OC(O[C@H]2CC[C@@]3(C)C(CC[C@]4(C)C3CC=C3C5CC(C)(C)CC[C@]5(C(=O)OC5OC(CO)C(OC6OCC(OC7OCC(O)C(O)C7O)C(O)C6O)C(O)C5O)CC[C@]34C)C2(C)C)C(O)C(O)C1OC1OC(CO)C(O)C(OC2OC(CO)C(O)C(O)C2O)C1O (some centres not stated)
inactive: activity change, negative = inhibition [1] -8.26% [at 12.4 µM] | activity change, negative = viability loss [2] -12.9% [at 9.23 µM] | activity change, negative = cell killing [3] -19.1% [at 9.23 µM]

O=C(OC[C@H]1O[C@@H](Oc2ccccc2COC(=O)C2(O)C=CCCC2O)[C@H](O)[C@@H](O)[C@@H]1O)c1ccccc1 (some centres not stated)
inactive: Potency [1] | Potency [2] | Potency [3]

COC(=O)C1=CO[C@@H](O[C@@H]2O[C@H](CO)[C@@H](O)[C@H](O)[C@H]2O)[C@@H]2[C@@H](C)[C@@H](O)C(O)[C@H]12 (some centres not stated)
inactive: Potency [1] | Potency [2] | Potency [3]

C/C(=C\CCC(C)CCO)C(=O)OC[C@H]1O[C@@H](O[C@@H]2OC=C(C(=O)O)[C@H]3CC[C@](C)(O)[C@@H]23)C(O)[C@@H](O)C1O (some centres not stated)
inactive: Potency [1] | Potency [2] | Potency [3]

CC(C)=CCC/C(C)=C/CO[C@@H]1O[C@H](CO[C@@H]2O[C@@H](CO)[C@H](O)[C@H]2O)[C@@H](O)[C@H](O)[C@H]1O
inactive: Potency [1] | Potency [2] | Potency [3]

CC(C/C=C/C(C)(C)O)C1CCC(C)(O)C(O)C1 (configuration not stated)
inactive: Potency [1] | Potency [2] | Potency [3]

O=C1C[C@@]2(C(=O)N1)C(=O)N(Cc1ccc(Br)cc1F)C(=O)c1cccn12
inactive: Potency [1] | Potency [2] | Potency [3]

C/C=C(/C)C(=O)OC1C2OC2C2(CO2)C2C3OC(=O)C(C)C3CCC12C (configuration not stated)
inactive: Potency [1] | Potency [2] | Potency [3]

C/C=C1/[C@H](O[C@@H]2O[C@H](CO)[C@@H](O)[C@H](O)[C@H]2O)OC=C(C(=O)OC)[C@H]1CC(=O)OCCc1ccc(OC(=O)C[C@@H]2C(C(=O)OC)=CO[C@@H](O[C@@H]3O[C@H](CO)[C@@H](O)[C@H](O)[C@H]3O)/C2=C/C)cc1
inactive: Potency [1] | activity change, negative = viability loss [2] -12% [at 9.23 µM] | activity change, negative = cell killing [3] -15% [at 9.23 µM]

CC1(C)C(=O)N2c3ccccc3C(O)(CC(C(=O)O)n3cnc4ccccc4c3=O)C2N1O (configuration not stated)
inactive: Potency [1] | Potency [2] | Potency [3]

COC1OC(=O)C2=C1C1(C)CCCC(C)(C)C1CC2O (configuration not stated)
inactive: Potency [1] | Potency [2] | Potency [3]

CC1(C)CC[C@]2(C(=O)O)CC[C@]3(C)C(=CCC4[C@@]5(C)C[C@@H](O)[C@H](O)[C@](C)(CO)C5CC[C@]43C)[C@@H]2[C@@H]1O (some centres not stated)
inactive: Potency [1] | Potency [2] | Potency [3]

NC1(c2ccc(NC(=O)c3ccnc(-c4cc(C(=O)O)ccn4)c3)cc2)CC1
inactive: Potency [1] | Potency [2] | Potency [3]

CC1CCC2(C(=O)O)CCC3(C)C(=CCC4C5(C)CCC(O)C(C)(C(=O)O)C5CCC43C)C2C1(C)O (configuration not stated)
inactive: Potency [1] | Potency [2] | Potency [3]

CC1CCC23COC(=O)C2=CC(O)CC3C1(C)CCc1ccoc1 (configuration not stated)
inactive: Potency [1] | Potency [2] | Potency [3]

CC(=O)O[C@H]1C[C@@H](O)C(C)(C)C2C[C@@H](OC(C)=O)[C@@]3(C)C4=CCC(C(CO)CC(O)C5OC5(C)C)[C@]4(C)CCC3[C@]21C (some centres not stated)
inactive: Potency [1] | Potency [2] | Potency [3]
